Compound activity deposited in PubChem BioAssay by SRMLSC.
PMK inhibit = S. pneumoniae PMK inhibitors, primary screen, biochemical, mevalonate pathway, pilot trial included; phosphomevalonate kinase (Streptococcus pneumoniae D39); purified PMK, PK/LDH-coupled NADH absorbance 340 nm; inhibition, % at 10 µM; actives 0.49% (n = 65,000);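 active = top-ranked compounds by inhibition in the single 10 µM screen, taking a fixed number of the strongest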;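 also: 0% = full reaction with DMSO carrier and 100% = background rate without enzyme reaction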
NADH coupling = inhibitors of PK/LDH coupling enzymes, profiling panel, artefact control, biochemical, MLSMR library; IC50, µM (doses to about 10 µM), without a hit: at the highest dose inhibition; actives 0.02% (n = 65,000); coupled PK/LDH NADH assays, four targets;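 active = single-dose screening hits from any of four coupled enzyme assays that gave an IC50 when retested across doses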;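 also: the DPM-DC format reads NADH fluorescence rather than 340 nm absorbance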
Spn DPM-DC inh = S. pneumoniae DPM-DC inhibitors, primary screen, biochemical, PK/LDH-coupled NADH fluorescence | diphosphomevalonate decarboxylase (Streptococcus pneumoniae D39) | calls only at 10 µM | AID 556, 2006 | actives 0.49% (n = 65,000) | purified DPM-DC;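 active = the 320 compounds with the highest percent inhibition in the single-dose primary screen, excluding strongly autofluorescent ones, cut at about 32% in these data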;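 also: kinetic rate of NADH fluorescence loss reporting ADP formed by the decarboxylase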
MK inhibit = S. pneumoniae MK inhibitors, primary screen, biochemical, PK/LDH-coupled NADH absorbance. purified MK, PK/LDH-coupled NADH absorbance 340 nm. AID 555, 2006. inhibition, % at 10 µM. actives 0.48% (n = 65,000);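 active = ranked among the strongest by inhibition in the single 10 µM screen, a fixed top-ranked set picked for dose follow-up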
Abs 340nm = compound light absorbance at 340 nm, profiling panel, artefact control, biochemical, MLSMR library, data from PS, PMK, MK assays; AID 708, 2007; compound absorbance at 340 nm, fold over control; 65,000 tested, under 10 active; fold change at 10 µM;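 active = at 10 µM dose, initial 340 nm absorbance at least 2 fold that of control wells; inactive = change under 2 fold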;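 also: initial absorbance extrapolated from kinetic A340 decline of NADH oxidation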
Autofluor 339 = intrinsic fluorescence of library compounds, ex339/em460 – biochemical, MLSMR library, data from DPM-DC assay, artefact control, profiling panel; compound autofluorescence, ex339/em460 nm, NADH buffer; active compounds read high; 1 = no-compound wells, NADH background; AID 709, 2007; actives 5.5% (n = 65,000); fluorescence fold increase at 10 µM;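 active = at 10 µM, mean starting fluorescence two-fold or more over control wells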;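 also: signal is the first read of a kinetic run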
Starred values were filed as active, the others as inactive; i = inactive; nt = not tested or not shown; + = active, no number. A selection: hits, their analogues and other compounds. The true share with any hit is near 6.8%.

SMILES	PMK inhibit	NADH coupling	Spn DPM-DC inh	MK inhibit	Abs 340nm	Autofluor 339
CCc1nnc(NC(=O)C(C)Sc2ccccc2)s1 (configuration not stated)	4	4%	i	9	0.99	1
COc1ccc2c(C)c(Cl)c(=O)oc2c1	1	4%	nt	6	1.1	2.2*
COc1ccc(C2C=C(c3cccs3)Nc3nc(CCCO)nn32)cc1 (configuration not stated)	17	9%	nt	0	1.1	3.9*
Cc1ccc(NC(=O)C(C)N2C(=O)c3ccccc3C2=O)cc1 (configuration not stated)	11	6%	i	8	1	1.1
O=c1[nH]c2cc3c(cc2cc1CN(Cc1nnnn1CC1CCCO1)C1CCCCC1)OCO3 (configuration not stated)	16	8%	i	7	1.1	1.6
CCN1C(=O)CSc2ccc(C(=O)NCCCN3CCOCC3)cc21	17	6%	i	0	0.99	1.1
CCCCCOC(=O)c1cc(=O)[nH]c2ccccc12	13	9%	i	8	1.1	2*
COc1cc2c(OC)cccc2cc1C(=O)O	0	2%	nt	8	1	2.9*
Cc1nc2ccc(N)cc2c(=O)n1Cc1ccc(Cl)cc1	17	14%	nt	11	1.1	3.7*
COc1ccc(S(=O)(=O)Nc2ccccc2C(=O)NCc2ccco2)cc1	9	8%	nt	6	1	3.6*
C/C(Sc1nnc(Cc2ccccc2)o1)=C(/O)c1ccccc1	7	5%	i	7	1	1.1
CCOC(=O)N1CCC(N2Cc3cccc(C(=O)NC(C)c4ccc5c(c4)OCCO5)c3C2=O)CC1 (configuration not stated)	2	3%	i	8	1	1.1
O=C(Nc1sc2c(c1C(=O)NCc1ccco1)CCCC2)c1ccc2c(c1)OCO2	6	6%	nt	15	1	2.9*
N=C1C(c2nc3ccccc3c(=O)[nH]2)=C(O)CN1CCO	15	10%	i	0	1	1.9
C=CCc1c(C)nc2c(C(=O)O)cnn2c1C	14	5%	i	0	1	1.9
O=C(NC1CCS(=O)(=O)C1)C12CC3CC(CC(C3)C1)C2 (configuration not stated)	9	10%	i	16	1	0.99
O=c1[nH]c2cc3c(cc2cc1C(c1nnnn1C1CCCC1)N1CCSCC1)OCCO3 (configuration not stated)	21	17%	nt	12	1	3.2*
COc1ccc(NC(=O)c2ccco2)cc1NC(=O)c1ccc(Br)o1	9	11%	i	9	1.1	1.1
Cc1ccc(NC(=O)c2cc(N3CCOCC3)nc3ccccc23)cc1	7	10%	i	12	1	1.6
c1ccc2c(c1)NC1(CCCCC1)n1c-2nc2ccccc21	0	6%	nt	11	1.1	3.7*
Cc1ccc(CNC(=O)c2cn(C3CCCC3)c(=O)c3c2c2ccccc2n3C)o1	19	11%	nt	2	1.1	2.1*
COc1ccc(NC(=O)c2oc3ccccc3c2NC(=O)C2CC2)cc1	7	5%	i	0	1.1	1.4
O=C(O)c1c(-c2ccccc2)c2oc3ccccc3c2[nH]c1=O	12	21%	+	17	1.1	3.6*
N=c1c(C(=O)NCc2ccccc2)cc2c(=O)n3ccccc3nc2n1Cc1ccco1	0	6%	i	0	1	1.9
Nc1c(C(=O)Nc2ccc(F)cc2)sc2nc(-c3ccco3)ccc12	0	3%	nt	5	1.1	3.8*
SMILES	PMK inhibit	NADH coupling	Spn DPM-DC inh	MK inhibit	Abs 340nm	Autofluor 339
Cc1nnc(SCC(=O)Nc2ncc(Cc3ccc(F)cc3)s2)n1N	44*	34%	i	32	1.1	1.2
O=C(NCCCNC(=O)c1ccccn1)c1ccccn1	25*	4%	i	0	0.99	1.1
Cc1c(Cl)cccc1NC(=O)CCN1CCCC(C)C1 (configuration not stated)	0	0%	i	0	1.1	1.1
CC(C)NC(=O)c1cc2c(-c3ccc(Cl)cc3)nn(C)c2s1	9	9%	i	5	1.1	1.6
CN1CCN(Cc2c(O)ccc3c(-c4ccccc4)cc(=O)oc23)CC1	4	2%	i	3	1.1	1.4
O=C1CC(O)(C(F)F)Oc2ccc3ccccc3c21 (configuration not stated)	7	10%	nt	13	1	3.7*
COc1ccc(CNC(=O)CN(C(=O)c2cc3sccc3n2C)C2CCCC2)cc1	7	6%	i	10	1	1.1
CC(=O)Oc1ccc2cc(-c3nc4ccccc4n3C)c(=O)oc2c1	0	3%	nt	6	1.1	2.1*
CCc1ccc(OCc2nnc(SCC(=O)NCc3ccco3)o2)cc1	26*	9%	i	0	1	0.99
CC1(CC(=O)O)C(=O)N=C2C=CC=CN21 (configuration not stated)	6	3%	nt	12	1	2.1*
CCOC(=O)C1CCN(Cc2ccc(F)c(Br)c2)CC1	9	6%	i	51*	1	0.98
CN(C)S(=O)(=O)c1ccc(S(=O)(=O)N(Cc2ccccn2)Cc2ccco2)cc1	7	5%	i	9	1	1.2
CC1=C(C(=O)Nc2cccc(C)n2)C(c2ccc3c(c2)OCO3)C2=C(CC(c3ccco3)CC2=O)N1 (configuration not stated)	3	7%	i	1	1.1	2.3*
CC(C)Cc1nc2oc3c(NCC4CCCO4)ncnc3c2c2c1CCC2 (configuration not stated)	11	15%	i	8	1	2.6*
Oc1ccccc1C1=Nc2ncnn2C(c2ccc(F)cc2)C1 (configuration not stated)	10	5%	i	6	1.1	1.1
CCN1CC=C2C(C1)C(c1ccc(Cl)s1)C(C#N)=C(N)C2(C#N)C#N (configuration not stated)	1	5%	i	13	1	2
COCCn1c(N)c(C(=O)NCc2cccs2)c2nc3ccccc3nc21	8	6%	nt	4	1.1	3.7*
COC(=O)c1cc(-c2ccc3c(c2)OCO3)nc2ccccc12	8	8%	nt	8	1.1	2.2*
O=C(OCCN1C(=O)c2ccccc2C1=O)c1cc(=O)[nH]c2ccccc12	10	7%	i	7	1.1	1.5
